Screening results as filed in PubChem BioAssay.
DT40 TDP1 no CPT = qHTS for Inhibitors of human tyrosyl-DNA phosphodiesterase 1 (TDP1): qHTS in cells in absence of CPT. DT40 Tdp1-/- hTDP1 cells, no CPT, ATP luminescence, 48 h. Potency, µM (top dose mostly 46.2 µM), hits mostly inhibitors. 15% of 420,000 active. AID 686978, 2013; note: nearly all actives have a fitted effect of over 55% in size
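Growth kinetics read by CellTiter-Glo luminescence after ≥48 hr at 37 °C. Cells: DT40 Tdp1-/- stably carrying human TDP1, 400 per well, compound exposure in the absence of CPT (DMSO vehicle).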
IL1B secr inh = qHTS for Inhibitors of Inflammasome Signaling: IL-1-beta AlphaLISA Primary Screen | activity change, % at 57.5 µM | AID 743279, 2014 | 4.7% of 360,000 active | THP-1 LPS/ATP IL-1B secretion, AlphaLISA, 16 h; active compounds read low; in the data active = activity change below about -50%; inconclusive = mostly about -30% to -49%
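THP-1 cells pretreated 1 hr with compounds (up to 57.5 uM final), then stimulated with LPS (250 ng/mL final) plus ATP (1.25 mM final); secreted IL-1B measured by AlphaLISA after 16 hr, decreased signal indicating inhibition.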
HT1080NT lethal = qHTS for induction of synthetic lethality in tumor cells producing 2HG: qHTS for the HT-1080-NT fibrosarcoma cell line; 1.6% of 360,000 active; Potency, µM (titrated, usually from 46.1 µM), usual class: cytotoxic; HT-1080-NT fibrosarcoma viability, CellTiter-Glo ATP luminescence, 48 h;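 note: NT is the 2HG producing partner of a matched IDH1 knockdown line; nearly all actives have a fitted effect of over 55% in size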
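Toxicity toward the 2HG-producing NT line was scored as %Activity, normalised to DMSO and no-cell wells, from CellTiter-Glo luminescence after 48 hours' treatment.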
TDP1 cell CPT = qHTS for Inhibitors of human tyrosyl-DNA phosphodiesterase 1 (TDP1): qHTS in cells in presence of CPT | chicken DT40 Tdp1-/-;hTDP1 cells + 20 nM CPT, ATP luminescence, 48 h | 12% of 420,000 active | AID 686979, 2013 | Potency, µM (series often up to 46.2 µM), actives largely listed as inhibitors; note: nearly all actives have a fitted effect of over 55% in size
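Chicken DT40 Tdp1-/- cells complemented with human TDP1, 400 cells/well, exposed to compounds plus 20 nM camptothecin for at least 48 h at 37 C; viability read as ATP content by CellTiter-Glo luminescence.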
HT1080 IDH1KD tx = qHTS for induction of synthetic lethality in tumor cells producing 2HG: qHTS for the HT-1080-IDH1KD cell line; HT-1080 IDH1 knockdown viability, ATP luminescence, 48 h; Potency, µM (highest dose often 46.1 µM), actives largely listed as cytotoxic; 2% of 360,000 active; AID 686971, 2013
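In this qHTS, HT-1080 cells depleted of IDH1 are exposed for 48 h at 37 °C to compound titrations. Toxicity is scored from CellTiter-Glo luminescence, with DMSO as full viability and medium alone as none.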
Large screens that a line does not name were inactive. Hits are enriched below; roughly 19% of the tested compounds scored in any of these assays. Unless noted, calls come from the whole dose curve; as a rule, active = well fitted curve in the direction sought with a large enough effect; inconclusive = small, poorly fitted or top-dose-only effect, or another doubt; inactive = no such curve, though single readings can be large; an effect the other way counts as inactive or inconclusive.

Cc1c(NC(=O)C(C)Oc2ccc(Br)cc2)c(=O)n(-c2ccccc2)n1C (stereo unspecified)	none
Cn1c(=O)c2c(nc(SCCN3CCCCC3)n2C)n(C)c1=O	none
CCc1nc2ccc(C(=O)N3CCN(C(=O)c4ccco4)CC3)cn2c1N(C)Cc1nccs1	none
OCCSc1nnc(Nc2ccccc2)s1	none
CN(C)C(=O)c1ccc(NC(=O)c2ccc(-c3ccc(Cl)cc3)o2)cc1	DT40 TDP1 no CPT 16µM, TDP1 cell CPT 23µM
CC1(C(=O)Nc2cnc3ccccc3c2)CCN1CCc1ccccc1 (stereo unspecified)	DT40 TDP1 no CPT 18.4µM, HT1080NT lethal inconclusive, TDP1 cell CPT inconclusive
O=C1C=C(NCc2ccncc2)CC(c2ccccc2)C1 (stereo unspecified)	none
O=C(NNC(=O)c1cccnc1SCc1cccc([N+](=O)[O-])c1)c1ccc(F)cc1	DT40 TDP1 no CPT 12µM, TDP1 cell CPT 23µM
O=C(CN1C(=O)NC(c2ccccc2)(c2ccccc2)C1=O)NCc1ccc(F)cc1	IL1B secr inh -55, TDP1 cell CPT inconclusive
COc1cccc(Cn2cc(N)cn2)c1	none
O=C1CCCN2N=C(SCC(=O)Nc3cccc(Cl)c3)SC2=N1	DT40 TDP1 no CPT 20.6µM, HT1080NT lethal inconclusive, TDP1 cell CPT 16.4µM
Cc1cc(C(=O)CSc2ccccc2)cc(C)c1O	none
CC1C(=O)N(Cc2cn(Cc3ccco3)nn2)CCS(=O)(=O)N1Cc1ccc(-c2ccc(F)cc2Cl)cc1 (stereo unspecified)	DT40 TDP1 no CPT inconclusive, TDP1 cell CPT inconclusive, HT1080 IDH1KD tx inconclusive
Cn1sccc1=O	DT40 TDP1 no CPT 2.91µM, IL1B secr inh -52.9, HT1080NT lethal inconclusive, TDP1 cell CPT 2.91µM, HT1080 IDH1KD tx inconclusive
Cc1ccc(NC(=O)COC(=O)c2ccc3c(c2)NC(=O)C2CCCN32)cc1 (stereo unspecified)	DT40 TDP1 no CPT inconclusive, HT1080NT lethal inconclusive, TDP1 cell CPT 16.4µM
Cn1c(=S)oc2ccccc21	none
COc1cc(C2CC(=O)Nc3c2c(C)nn3-c2nncc(-c3ccccc3)n2)cc(OC)c1OC (stereo unspecified)	TDP1 cell CPT inconclusive (no result: IL1B secr inh, HT1080NT lethal, HT1080 IDH1KD tx)
CC(C)c1ccc2nc(NC(=O)C3CC3)sc2c1	DT40 TDP1 no CPT inconclusive, IL1B secr inh -57, TDP1 cell CPT inconclusive
Cc1cccc(OCCCSc2nc3ccc(C)cc3[nH]2)c1	DT40 TDP1 no CPT inconclusive, IL1B secr inh -72, TDP1 cell CPT inconclusive
Cc1ccc(C)c(NC(=O)Cn2c(=O)n(Cc3ccc4c(c3)OCO4)c(=O)c3oc4ccccc4c32)c1	DT40 TDP1 no CPT 2.91µM, TDP1 cell CPT 2.91µM (no result: IL1B secr inh, HT1080NT lethal, HT1080 IDH1KD tx)
COc1ccc(N2C(=O)Cc3cc(OC)c(OC)cc3C2c2ccc(F)cc2)cc1 (stereo unspecified)	DT40 TDP1 no CPT inconclusive, TDP1 cell CPT 23µM (no result: IL1B secr inh, HT1080NT lethal, HT1080 IDH1KD tx)
O=C(Nc1ccc(S(=O)(=O)N2CCCCC2)cc1)c1ccc(CN2CCc3ccccc3C2)cc1	DT40 TDP1 no CPT 4.6µM, HT1080NT lethal inconclusive, TDP1 cell CPT 10µM, HT1080 IDH1KD tx inconclusive
O=C(CCCSc1nc(-c2ccco2)cc(C(F)(F)F)n1)Nc1ccc2c(c1)OCO2	DT40 TDP1 no CPT 23µM, IL1B secr inh inconclusive, TDP1 cell CPT inconclusive
COc1ccc(NC(=O)N(Cc2cc3cc(C)ccc3[nH]c2=O)CC2CCCO2)cc1 (stereo unspecified)	DT40 TDP1 no CPT inconclusive, IL1B secr inh inconclusive, TDP1 cell CPT 18.4µM
CCCc1nc2ccccc2c(C(=O)OCC(=O)N2CCc3ccccc32)c1CC	DT40 TDP1 no CPT 12µM, TDP1 cell CPT 18µM
COC1(NS(=O)(=O)c2ccc(Br)cc2)C(C)=CC(=O)C=C1C	DT40 TDP1 no CPT inconclusive, TDP1 cell CPT 13µM
CC1(C(=O)NCc2cccc(Cl)c2)Cc2c(-c3cccc(C(N)=O)c3)ccnc2O1 (stereo unspecified)	DT40 TDP1 no CPT inconclusive, HT1080NT lethal inconclusive, TDP1 cell CPT inconclusive, HT1080 IDH1KD tx inconclusive
CCCCCc1ccc(S(=O)(=O)NCCc2ccncc2)cc1	DT40 TDP1 no CPT 16µM, IL1B secr inh inconclusive, TDP1 cell CPT 21µM, HT1080 IDH1KD tx inconclusive
O=C(/C=C/c1ccccc1)Nc1cccnc1	none
CCCCC(O)(CCCC)C(=O)N/N=C(\C)c1ccc(Cl)cc1	DT40 TDP1 no CPT inconclusive, IL1B secr inh -54, TDP1 cell CPT inconclusive
CCOc1ccccc1NS(=O)(=O)c1ccc2c(c1)N(C)CCO2	DT40 TDP1 no CPT inconclusive
Cc1ccc(C2Nc3cccc4cccc(c34)N2)s1	DT40 TDP1 no CPT 18.4µM, TDP1 cell CPT inconclusive
Clc1ccc(N2CCN(Cc3nnc(-c4ccc5c(c4)OCO5)o3)CC2)cc1	DT40 TDP1 no CPT 18µM, TDP1 cell CPT inconclusive (no result: IL1B secr inh, HT1080NT lethal, HT1080 IDH1KD tx)
CC1(C)CC(=O)C2=C(C1)OC(N)=C(C#N)C2C1CC=CCC1 (stereo unspecified)	DT40 TDP1 no CPT inconclusive, TDP1 cell CPT inconclusive
CCOC(=O)C(CSCC(=O)c1ccc(Cl)cc1)NC(=O)OC(C)(C)C (stereo unspecified)	none
O=C(Cn1c2ccccc2c2nc3n(c(=O)c21)CCCS3)Nc1ccccc1	DT40 TDP1 no CPT inconclusive, IL1B secr inh inconclusive, HT1080NT lethal inconclusive, TDP1 cell CPT 13µM, HT1080 IDH1KD tx inconclusive
